“And” between values parts separate entries of the source, which are not always exact repeats. Equal values may be shown once. Out of some 5,500 compounds screened, about 2,000 (36%) were called active. Another 18% or so got no clear call; they are omitted. No stated cut-off is given here; in the data, active means normalized growth mostly below about 0.91 (no sharp cut-off); inconclusive means no clear call, values can overlap the other calls; inactive means mostly above about 0.92. The list shows a part of the results.
Test: chemical genetic growth profiling, strain panel (AID 1159580);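 further: tested at 20 µM; growth read once vehicle control cultures reached saturation at 30 °C; 1 = growth at the plate median or of vehicle wells; lower values mean less growth of the strain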
Details: growth OD
[1] = S. cerevisiae deletion strains, locus YBR229C, strain ROT2, active compounds read low
[2] = S. cerevisiae deletion strains, locus YDL101C, strain DUN1, active compounds read low
[3] = S. cerevisiae deletion strains, locus YDR150W, strain NUM1, active compounds read low
[4] = S. cerevisiae deletion strains, locus YEL061C, strain CIN8, active compounds read low
[5] = S. cerevisiae deletion strains, locus YGR078C, strain PAC10, active compounds read low
[6] = S. cerevisiae deletion strains, locus YHR030C, strain SLT2, active compounds read low
[7] = S. cerevisiae deletion strains, locus YJR043C, strain POL32, active compounds read low
[8] = S. cerevisiae deletion strains, locus YLR039C, strain RIC1, active compounds read low
[9] = S. cerevisiae deletion strains, locus YLR262C, strain YPT6, active compounds read low
[10] = S. cerevisiae deletion strains, locus YNL322C, strain KRE1, active compounds read low
[11] = S. cerevisiae deletion strains, locus YPL055C, strain LGE1, active compounds read low

Measured: normalized growth

Cc1cc(C)c(NC(=S)NCCCN2CCOCC2)c(C)c1
inactive: S. cerevisiae deletion strains, locus YAL013W, strain DEP1, active compounds read low 1 | [1] 1.01 | [2] 0.992 | [3] 0.901 | [4] 1.01 | [5] 1.02 | [6] 1.07 | S. cerevisiae deletion strains, locus YHR087W, strain rtc3, active compounds read low 1.01 | S. cerevisiae deletion strains, locus YJL187C, strain SWE1, active compounds read low 1.01 | [7] 0.986 | S. cerevisiae deletion strains, locus YJR075W, strain HOC1, active compounds read low 0.999 | [8] 1.03 | S. cerevisiae deletion strains, locus YLR058C, strain SHM2 (second series), active compounds read low 1.01 | S. cerevisiae deletion strains, locus YLR085C, strain ARP6, active compounds read low 1.05 | [9] 1.02 | S. cerevisiae deletion strains, locus YML094W, strain GIM5, active compounds read low 1 | S. cerevisiae deletion strains, locus YMR219W, strain ESC1, active compounds read low 1 | S. cerevisiae deletion strains, locus YMR263W, strain SAP30, active compounds read low 1.03 | S. cerevisiae deletion strains, locus YNL153C, strain GIM3, active compounds read low 0.992 | S. cerevisiae deletion strains, locus YNL298W, strain CLA4 (second series), active compounds read low 1.04 | [10] 1.01 | S. cerevisiae deletion strains, locus YNR030W, strain Alg12, active compounds read low 1.02 | [11] 0.912 | S. cerevisiae deletion strains, locus YPL241C, strain CIN2, active compounds read low 0.995 | S. cerevisiae deletion strains, locus YPR135W, strain CTF4, active compounds read low 1.01

Cc1ccc(C(=O)C(C)CN2CCCCC2)cc1 (configuration not stated)
inactive: S. cerevisiae deletion strains, locus YBR021W, strain FUR4, active compounds read low 1 | [1] 1.01 | S. cerevisiae deletion strains, locus YCL029C, strain bik1, active compounds read low 1.02 | S. cerevisiae deletion strains, locus YDL035C, strain GPR1, active compounds read low 1.01 | S. cerevisiae deletion strains, locus YDL074C, strain BRE1, active compounds read low 1.01 | [2] 1.01 | S. cerevisiae deletion strains, locus YDL134C, strain PPH21, active compounds read low 1.02 | S. cerevisiae deletion strains, locus YDL185W, strain tfp1, active compounds read low 1.02 | S. cerevisiae deletion strains, locus YDL192W, strain arf1, active compounds read low 1.02 | S. cerevisiae deletion strains, locus YDR101C, strain arx1, active compounds read low 0.998 | [3] 1 | S. cerevisiae deletion strains, locus YDR162C, strain NBP2, active compounds read low 1.01 | S. cerevisiae deletion strains, locus YDR318W, strain mcm21, active compounds read low 1.02 | S. cerevisiae deletion strains, locus YDR388W, active compounds read low 1.02 | S. cerevisiae deletion strains, locus YDR502C, strain sam2, active compounds read low 1.01 | [4] 1.01 | S. cerevisiae deletion strains, locus YER110C, active compounds read low 1.01 | S. cerevisiae deletion strains, locus YER155C, strain BEM2, active compounds read low 1.01 | S. cerevisiae deletion strains, locus YER167W, strain BCK2, active compounds read low 1.02 | S. cerevisiae deletion strains, locus YGL078C, strain dbp3, active compounds read low 1.01 | S. cerevisiae deletion strains, locus YGL086W, strain mad1, active compounds read low 1.03 | S. cerevisiae deletion strains, locus YGL248W, strain PDE1, active compounds read low 1.01 | [5] 1 | S. cerevisiae deletion strains, locus YGR135W, strain pre9, active compounds read low 1 | S. cerevisiae deletion strains, locus YGR229C, strain SMI1, active compounds read low 0.983 | S. cerevisiae deletion strains, locus YGR252W, strain gcn5, active compounds read low 0.987 | [6] 1.01 and 0.991 | S. cerevisiae deletion strains, locus YHR079C, strain IRE1 (second series), active compounds read low 1.02 | S. cerevisiae deletion strains, locus YHR079C, strain IRE1, active compounds read low 0.993 | S. cerevisiae deletion strains, locus YHR094C, strain hxt1, active compounds read low 1.01 | S. cerevisiae deletion strains, locus YHR129C, strain ARP1, active compounds read low 1.02 | S. cerevisiae deletion strains, locus YHR200W, strain rpn10, active compounds read low 1.02 | S. cerevisiae deletion strains, locus YIL066C, strain RNR3, active compounds read low 1.01 | S. cerevisiae deletion strains, locus YIL073C, strain SPO22, active compounds read low 0.993 | S. cerevisiae deletion strains, locus YIL125W, strain kgd1, active compounds read low 1.02 | S. cerevisiae deletion strains, locus YIR030C, strain dcg1, active compounds read low 1.01 | S. cerevisiae deletion strains, locus YJL095W, strain BCK1, active compounds read low 0.973 and 0.966 | S. cerevisiae deletion strains, locus YJL134W, strain LCB3, active compounds read low 1.01 | S. cerevisiae deletion strains, locus YJL168C, strain set2, active compounds read low 1.02 | S. cerevisiae deletion strains, locus YJL187C, strain SWE1 (second series), active compounds read low 1 | [7] 1.02 | S. cerevisiae deletion strains, locus YJR066W, strain TOR1, active compounds read low 0.907 | S. cerevisiae deletion strains, locus YKL009W, strain mrt4, active compounds read low 1.03 | S. cerevisiae deletion strains, locus YKL068W, active compounds read low 1.01 | S. cerevisiae deletion strains, locus YKL085W, strain MDH1 (second series), active compounds read low 1.03 | S. cerevisiae deletion strains, locus YKL085W, strain MDH1, active compounds read low 1.03 | S. cerevisiae deletion strains, locus YKL190W, strain CNB1, active compounds read low 1.01 | S. cerevisiae deletion strains, locus YKR001C, strain vps1, active compounds read low 1.03 | [8] 0.993 | S. cerevisiae deletion strains, locus YLR058C, strain SHM2, active compounds read low 1.02 | S. cerevisiae deletion strains, locus YLR102C, strain apc9, active compounds read low 1.01 | S. cerevisiae deletion strains, locus YLR113W, strain HOG1, active compounds read low 1.01 | [9] 1.02 | S. cerevisiae deletion strains, locus YLR268W, strain sec22, active compounds read low 1 | S. cerevisiae deletion strains, locus YLR330W, strain CHS5, active compounds read low 1 | S. cerevisiae deletion strains, locus YLR342W, strain FKS1 (second series), active compounds read low 0.973 | S. cerevisiae deletion strains, locus YLR371W, strain rom2, active compounds read low 1.02 | S. cerevisiae deletion strains, locus YLR418C, strain cdc73, active compounds read low 1.02 | S. cerevisiae deletion strains, locus YML016C, strain PPZ1, active compounds read low 1.01 | S. cerevisiae deletion strains, locus YML032C, strain rad52, active compounds read low 1.01 | S. cerevisiae deletion strains, locus YML124C, strain tub3, active compounds read low 1.01 | S. cerevisiae deletion strains, locus YMR078C, strain ctf18, active compounds read low 1.02 | S. cerevisiae deletion strains, locus YMR223W, strain ubp8, active compounds read low 1.01 | S. cerevisiae deletion strains, locus YMR307W, strain GAS1, active compounds read low 1.14 | S. cerevisiae deletion strains, locus YNL067W, strain RPL9B, active compounds read low 1.01 | S. cerevisiae deletion strains, locus YNL128W, strain TEP1, active compounds read low 1.03 | S. cerevisiae deletion strains, locus YNL183C, strain NPR1, active compounds read low 0.899 | S. cerevisiae deletion strains, locus YNL233W, strain BNI4, active compounds read low 0.993 | S. cerevisiae deletion strains, locus YNL250W, strain rad50, active compounds read low 1.01 | S. cerevisiae deletion strains, locus YNL271C, strain bni1, active compounds read low 1.02 | S. cerevisiae deletion strains, locus YNL298W, strain CLA4, active compounds read low 1.03 | S. cerevisiae deletion strains, locus YNL307C, strain MCK1, active compounds read low 1.03 | [10] 1.01 | S. cerevisiae deletion strains, locus YNR052C, strain pop2, active compounds read low 1.02 | S. cerevisiae deletion strains, locus YOL006C, strain TOP1, active compounds read low 1 | S. cerevisiae deletion strains, locus YOL012C, strain htz1 0.819 | S. cerevisiae deletion strains, locus YOL147C, strain pex11, active compounds read low 1.01 | S. cerevisiae deletion strains, locus YOR061W, strain CKA2, active compounds read low 1.02 | S. cerevisiae deletion strains, locus YOR069W, strain VPS5, active compounds read low 1 | S. cerevisiae deletion strains, locus YOR136W, strain idh2, active compounds read low 1.02 | S. cerevisiae deletion strains, locus YOR144C, strain elg1, active compounds read low 1.01 | S. cerevisiae deletion strains, locus YOR184W, strain ser1, active compounds read low 1.01 | S. cerevisiae deletion strains, locus YOR231W, strain MKK1, active compounds read low 0.984 | S. cerevisiae deletion strains, locus YOR316C, strain cot1, active compounds read low 1.02 | [11] 1.03 | S. cerevisiae deletion strains, locus YPL256C, strain CLN2, active compounds read low 0.976 | S. cerevisiae deletion strains, locus YPR119W, strain clb2, active compounds read low 1.02 | S. cerevisiae deletion strains, locus YPR141C, strain kar3, active compounds read low 1.02 | S. cerevisiae deletion strains, locus YPR163C, strain tif3, active compounds read low 1.03 | S. cerevisiae deletion strains, locus YPR167C, strain met16, active compounds read low 1.02 | S. cerevisiae deletion strains, strain wtn01, active compounds read low 1.01 | S. cerevisiae strains, strain wild type, active compounds read low 1.01

From PubChem BioAssay AID1159580 (chemical genetic matrix, 2015)
